From PubChem BioAssay (Tox21)
Results filed as inconclusive are left out. Active and inactive are the calls of the source. Unless noted, calls come from the whole dose curve.

Experiments:
[1] = Nuclear factor erythroid 2-related factor 2/antioxidant responsive element (Nrf2/ARE) small molecule agonists: qHTS cell viability counter screen in human keratinocytes (AID 1919968; active = well fitted curve in the direction sought with a large enough effect in the repeat runs; an effect the other way counts as inactive or inconclusive; note: nearly all actives have a fitted effect of over 55% in size)
Summary of the method: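 In human HaCaT keratinocytes stably expressing an ARE-driven luciferase, compound exposure lasted 23 h at 37 C under 5% CO2. Viable cells are quantified with a protease-based fluorogenic reagent (CellTiter-Fluor) read 1 h after addition.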

[2] = Nuclear factor erythroid 2-related factor 2/antioxidant responsive element (Nrf2/ARE) small molecule agonists: luciferase reporter gene qHTS assay in human keratinocytes (AID 1919969); note: nearly all actives have a fitted effect of over 35% in size
[3] = target: Gonadotropin-releasing hormone receptor (Homo sapiens) (UniProt P30968); assay: Human gonadotropin-releasing hormone receptor (GnRHR) small molecule agonists, calcium flux assay in GnRHR-HEK293 cells (AID 1920063); note: nearly all actives have a fitted effect of over 35% in size
Gonadotropin-releasing hormone receptor (Homo sapiens), sequence (P30968 whole entry, looked up): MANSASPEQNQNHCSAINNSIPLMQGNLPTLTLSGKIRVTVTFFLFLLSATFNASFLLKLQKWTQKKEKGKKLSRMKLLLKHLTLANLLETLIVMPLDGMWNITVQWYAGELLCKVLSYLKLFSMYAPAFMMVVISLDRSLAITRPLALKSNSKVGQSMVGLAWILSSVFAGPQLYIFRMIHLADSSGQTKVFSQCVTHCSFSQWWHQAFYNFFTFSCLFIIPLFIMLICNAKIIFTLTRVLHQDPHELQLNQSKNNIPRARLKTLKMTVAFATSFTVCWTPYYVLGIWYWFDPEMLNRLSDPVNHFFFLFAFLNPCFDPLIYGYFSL
Summary of the method: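 Intracellular calcium rise is the read-out: engineered human GnRHR HEK293 cells, dye-loaded, are exposed to DMSO-dissolved compounds and fluorescence at Ex/Em 480/540 is tracked for 3 min.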

[4] = target: KiSS-1 receptor (Homo sapiens) (UniProt Q969F8); assay: Human kisspeptin (KISS1R) small molecule agonists, calcium flux assay in KISS1R-HEK293 cells (AID 1920064; active = well fitted curve in the direction sought with a large enough effect in the repeat runs; an effect the other way counts as inactive or inconclusive)
KiSS-1 receptor (Homo sapiens), sequence (Q969F8 whole entry, looked up): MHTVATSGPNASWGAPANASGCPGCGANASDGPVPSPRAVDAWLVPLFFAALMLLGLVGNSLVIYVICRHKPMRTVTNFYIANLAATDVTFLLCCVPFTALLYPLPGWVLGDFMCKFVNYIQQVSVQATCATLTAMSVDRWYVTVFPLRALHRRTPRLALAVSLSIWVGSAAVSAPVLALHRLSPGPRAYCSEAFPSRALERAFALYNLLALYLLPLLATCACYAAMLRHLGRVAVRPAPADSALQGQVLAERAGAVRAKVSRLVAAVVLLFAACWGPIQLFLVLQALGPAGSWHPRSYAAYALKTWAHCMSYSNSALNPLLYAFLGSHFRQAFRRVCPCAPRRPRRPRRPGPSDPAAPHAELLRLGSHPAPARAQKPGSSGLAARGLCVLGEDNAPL
Summary of the method: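 Concentration-response testing used 15 concentrations in triplicate on human KISS1R-expressing HEK293 cells. Calcium-dependent fluorescence (Ex/Em 480/540) was followed kinetically for 3 min after compound transfer.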

[5] = G protein-coupled receptor (GPCR) small molecule agonists, calcium flux assay: HEK293 wild type cell line counter screen (AID 1920065)
Summary of the method: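 Fluorescence intensity signals activation. After overnight (18 h) culture and a 1 h calcium dye load at 37 C, compounds are added by pin tool and the plate read at 480/540 nm for 3 min in 1 s steps.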

[6] = p53 small molecule agonists, cell-based qHTS assay with human liver microsomes (AID 1963577);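 note: p53 response element beta-lactamase reporter cells with liver microsomes plus NADPH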
Summary of the method: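 HLM-supplemented p53RE-bla reporter assay: 16 h compound exposure at 37 C, microsomes and NADPH each 0.5 mg/mL final, read by fluorescence intensity.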

[7] = p53 small molecule agonists, cell-based qHTS assay with rat liver microsomes (AID 1963578)
Summary of the method: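 Quantitative HTS of the Tox21 10K library: p53RE-bla cells, rat liver microsomes plus NADPH at 0.5 mg/mL final each, 16 h at 37 C, beta-lactamase fluorescence detection.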

[8] = p53 small molecule agonists, cell-based qHTS assay with human liver microsomes: qHTS cell viability counter screen (AID 1963579); note: nearly all actives have a fitted effect of over 45% in size
Summary of the method: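 Viability of p53RE-bla cells is measured as CellTiter-Glo luminescence following a 16 h, 37 C incubation with compound, liver microsomes from human donors and NADPH.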

[9] = p53 small molecule agonists, cell-based qHTS assay: qHTS cell viability counter screen (AID 1963581); note: nearly all actives have a fitted effect of over 45% in size
Summary of the method: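 Luminescence from CellTiter-Glo, reflecting ATP content, serves as the cytotoxicity measure; it is taken after the 2 h reporter substrate step in HCT-116 p53RE-bla cells dosed for 16 h at 37 C.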

[10] = p53 small molecule agonists, cell-based qHTS assay (AID 1963582; active = well fitted activation curve with a large enough effect in the signal ratio in the repeat runs, not every such curve was filed as active; the % refers to the signal ratio)
Summary of the method: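 After plating, p53RE-bla cells sat 5 h in the incubator; compounds or DMSO vehicle were pinned in; a 16 h incubation at 37 C followed; FRET substrate was added and, 2 h later at RT, fluorescence was measured.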

[11] = target: 5-hydroxytryptamine receptor 2A (Homo sapiens) (UniProt P28223); assay: 5-hydroxytryptamine receptor 2A (HTR2A) small molecule antagonists, cell-based qHTS assay (AID 1963586); note: nearly all actives have a fitted effect of over 45% in size
5-hydroxytryptamine receptor 2A (Homo sapiens), sequence (P28223 whole entry, looked up): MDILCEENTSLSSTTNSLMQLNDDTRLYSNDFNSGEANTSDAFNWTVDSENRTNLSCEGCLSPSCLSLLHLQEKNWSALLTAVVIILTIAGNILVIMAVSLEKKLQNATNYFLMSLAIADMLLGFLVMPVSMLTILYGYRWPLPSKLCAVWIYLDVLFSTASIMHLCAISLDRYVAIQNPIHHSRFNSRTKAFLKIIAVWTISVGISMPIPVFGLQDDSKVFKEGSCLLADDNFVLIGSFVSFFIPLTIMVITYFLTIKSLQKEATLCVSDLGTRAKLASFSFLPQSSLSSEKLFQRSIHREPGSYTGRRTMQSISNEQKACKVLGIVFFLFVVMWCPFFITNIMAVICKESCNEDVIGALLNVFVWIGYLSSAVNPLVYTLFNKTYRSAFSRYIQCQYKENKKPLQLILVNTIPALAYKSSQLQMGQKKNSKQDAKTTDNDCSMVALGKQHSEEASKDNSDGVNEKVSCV
Summary of the method: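 CHO cells stably expressing human HTR2A were plated for 18 h at 37 C, then loaded with calcium dye for 1 h. Compounds were preincubated 5 min at room temperature before DOI (4 nM solution) was added. Kinetic fluorescence was read for 3 min.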

[12] = target: Muscarinic acetylcholine receptor M1 (Homo sapiens) (UniProt P11229); assay: Cholinergic receptor muscarinic 1 (CHRM1) small molecule agonists, cell-based qHTS assay (AID 1963589); note: nearly all actives have a fitted effect of over 35% in size
Muscarinic acetylcholine receptor M1 (Homo sapiens), sequence (P11229 whole entry, looked up): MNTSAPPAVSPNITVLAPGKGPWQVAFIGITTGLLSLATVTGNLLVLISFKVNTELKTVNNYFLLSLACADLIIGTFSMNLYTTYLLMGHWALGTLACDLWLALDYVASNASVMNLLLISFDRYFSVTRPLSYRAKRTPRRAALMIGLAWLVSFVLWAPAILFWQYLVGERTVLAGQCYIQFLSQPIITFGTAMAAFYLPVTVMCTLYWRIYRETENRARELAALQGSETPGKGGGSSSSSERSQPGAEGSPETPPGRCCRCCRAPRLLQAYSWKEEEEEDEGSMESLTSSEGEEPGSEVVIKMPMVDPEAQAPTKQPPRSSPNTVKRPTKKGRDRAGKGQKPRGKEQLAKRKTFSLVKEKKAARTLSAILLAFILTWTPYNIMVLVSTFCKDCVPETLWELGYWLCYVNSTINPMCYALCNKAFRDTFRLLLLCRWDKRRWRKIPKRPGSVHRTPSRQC
Summary of the method: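 Fluorescent calcium dye reports M1 activation in stably transfected CHO cells. Compounds, 15 concentrations, added after 1 h dye loading at 37 C; kinetic reading at 1 sec intervals.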

[13] = cAMP Responsive Elements (CRE) small molecule agonists, cell-based qHTS assay (AID 1963590)
Summary of the method: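 Compound exposure lasted 3 h at 37 C/5% CO2 in CRE-bla HEK 293T cells grown in assay medium with 10% dialyzed FBS and 25 mM HEPES. Reporter signal came from LiveBLAzer B/G FRET substrate, 2 h, room temperature.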

[14] = cAMP Responsive Elements (CRE) small molecule antagonists, cell-based qHTS assay (AID 1963591; active = well fitted inhibition curve with a large enough effect in the signal ratio in the repeat runs, not every such curve was filed as active; the % refers to the signal ratio)
Summary of the method: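 Stimulation used NKH477 at a final 0.25 uM for 3 h in compound-treated CRE-bla HEK293T cells, seeded 18 h beforehand. Reporter activity was measured with LiveBLAzer B/G FRET substrate after 2 h at room temperature.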

[15] = target: Beta-2 adrenergic receptor (Homo sapiens) (UniProt P07550); assay: Adrenergic beta2 receptor (ADRB2) small molecule antagonists, cell-based qHTS assay (AID 1963592); note: series mostly up to about 92 µM; nearly all actives have a fitted effect of over 50% in size
Beta-2 adrenergic receptor (Homo sapiens), sequence (P07550 whole entry, looked up): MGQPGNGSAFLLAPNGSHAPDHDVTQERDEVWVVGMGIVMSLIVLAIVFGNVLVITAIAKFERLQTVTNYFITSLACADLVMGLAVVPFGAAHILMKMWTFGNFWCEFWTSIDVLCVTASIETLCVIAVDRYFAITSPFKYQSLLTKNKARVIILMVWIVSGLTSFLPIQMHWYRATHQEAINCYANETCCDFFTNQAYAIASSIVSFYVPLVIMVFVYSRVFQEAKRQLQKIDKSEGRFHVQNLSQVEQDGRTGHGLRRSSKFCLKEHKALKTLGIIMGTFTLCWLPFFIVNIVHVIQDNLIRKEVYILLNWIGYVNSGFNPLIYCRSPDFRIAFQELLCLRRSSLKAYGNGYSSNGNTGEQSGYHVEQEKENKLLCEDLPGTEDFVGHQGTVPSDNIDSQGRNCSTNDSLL
Summary of the method: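 Assay format: CHO-ADRB2 cells, 18-20hr seeding at 37C/5% CO2, then compound plus 1nM isoproterenol agonist mix for 0.5hr RT. Homogeneous time-resolved fluorescence cAMP detection after 1hr, expressed as 665/615 nm ratio.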

[16] = target: D(2) dopamine receptor (Homo sapiens) (UniProt P14416); assay: Dopamine D2 receptor (DRD2) small molecule agonists, cell-based qHTS assay (AID 1963594); note: nearly all actives have a fitted effect of over 35% in size
D(2) dopamine receptor (Homo sapiens), sequence (P14416 whole entry, looked up): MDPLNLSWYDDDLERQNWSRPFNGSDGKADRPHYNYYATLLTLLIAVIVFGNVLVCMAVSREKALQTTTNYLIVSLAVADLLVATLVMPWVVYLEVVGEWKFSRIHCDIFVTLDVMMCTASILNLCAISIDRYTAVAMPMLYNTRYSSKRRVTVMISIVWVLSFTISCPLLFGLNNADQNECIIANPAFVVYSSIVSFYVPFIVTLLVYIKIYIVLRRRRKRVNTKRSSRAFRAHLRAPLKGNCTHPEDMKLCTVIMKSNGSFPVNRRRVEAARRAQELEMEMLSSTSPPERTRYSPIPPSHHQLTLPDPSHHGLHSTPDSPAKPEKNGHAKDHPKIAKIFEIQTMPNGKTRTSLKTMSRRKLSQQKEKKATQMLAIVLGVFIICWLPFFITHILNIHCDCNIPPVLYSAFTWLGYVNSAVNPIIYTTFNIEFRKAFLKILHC
Summary of the method: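 HEK293 cells stably expressing human DRD2, pre-treated with PDE inhibitor Ro20-1724 (0.1 mM final) and compound 10 min at room temperature, then stimulated with NKH477 (200nM […]) for 30 min. cAMP read by HTRF (665/620 nm).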

[17] = target: D(2) dopamine receptor (Homo sapiens) (UniProt P14416); assay: Dopamine D2 receptor (DRD2) small molecule antagonists, cell-based qHTS assay (AID 1963595; active = well fitted inhibition curve with a large enough effect in the signal ratio in the repeat runs, with a control signal flat; the % refers to the signal ratio)
Summary of the method: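 HEK293 cells stably expressing DRD2, preincubated with 0.1 mM Ro20-1724 and compounds 10 min, were stimulated with 200 nM NKH477 plus 12 nM quinpirole for 30 min at room temperature; cAMP measured by HTRF (665/620 nm).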

[18] = target: 5-hydroxytryptamine receptor 2A (Homo sapiens) (UniProt P28223); assay: 5-hydroxytryptamine receptor 2A (HTR2A) small molecule agonists, cell-based qHTS assay (AID 1963587); note: nearly all actives have a fitted effect of over 30% in size
Summary of the method: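 CHO cells stably expressing human HTR2A, plated 18 h, loaded with calcium dye 1 h at 37 C. Agonist mode: compounds added and intracellular calcium fluorescence recorded kinetically for 2 min at 1 sec intervals.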

[19] = target: Muscarinic acetylcholine receptor M1 (Homo sapiens) (UniProt P11229); assay: Cholinergic receptor muscarinic 1 (CHRM1) small molecule antagonists, cell-based qHTS assay (AID 1963588); note: nearly all actives have a fitted effect of over 40% in size
Summary of the method: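 Compounds were tested at 15 concentrations in three independent runs. Dye-loaded CHRM1-CHO cells were exposed 5 min at room temperature before stimulation by acetylcholine added at 50nM. Intracellular calcium was read kinetically on FDSS for 3 min.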

Measured: Potency

Nc1cc([N+](=O)[O-])cc(Cl)c1O
not listed: [18] | [19]
inactive: all other assays above

NCCOCCOCCN
not listed: [11] | [14] | [19]
inactive: all other assays above

Oc1ccccc1C=NCc1ccccc1
not listed: [11]
inactive: all other assays above

COCCc1ccccn1
not listed: [11] | [13]
inactive: all other assays above

CCC(=O)c1c(O)cc(O)cc1O
not listed: [11]
inactive: all other assays above

CC(C)(C)N
not listed: [15] | [17]
inactive: all other assays above

CCOc1cc(OCC)c(C(C)=O)cc1OCC
not listed: [13] | [14]
inactive: all other assays above

c1cnc2c(n1)CCCC2
not listed: [12] | [15]
inactive: all other assays above
